Sampled rows, rich in hits. Any-hit rate of the full collection: about 2.4%.
Cruzain noTriton: inhibitors of Trypanosoma cruzi cruzain without detergent; purified cruzain, Z-FR-AMC fluorescence, no detergent; Potency, µM, inactives show max response, negative = inhibition, most hits filed as inhibitors; hit rate 2.3% among 200,000; AID 1476;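 further: plate controls were enzyme without inhibitor for no effect and buffer without enzyme for full effect; nearly all actives have a fitted effect of over 40% in size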
Target sequence (P25779 123-467 limits assumed): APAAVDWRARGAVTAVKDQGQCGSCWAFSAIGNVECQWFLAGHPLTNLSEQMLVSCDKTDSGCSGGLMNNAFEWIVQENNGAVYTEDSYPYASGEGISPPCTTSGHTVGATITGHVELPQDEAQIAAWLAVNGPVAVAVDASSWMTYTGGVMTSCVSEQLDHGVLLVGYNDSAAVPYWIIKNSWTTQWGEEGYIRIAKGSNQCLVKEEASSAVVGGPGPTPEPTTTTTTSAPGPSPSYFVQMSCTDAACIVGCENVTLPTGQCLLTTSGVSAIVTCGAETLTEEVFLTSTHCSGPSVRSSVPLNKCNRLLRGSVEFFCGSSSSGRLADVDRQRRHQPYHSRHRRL
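Detergent-free condition (0.00005% Triton X-100) in acetate buffer pH 5.5 with DTT. 1.5 nM enzyme and compound were pre-mixed 15 min, then 2 uM Z-FR-AMC substrate added; reaction progress from fluorescence change between first and third reads (60 s).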
Cruzain Triton: blocks cruzain activity in presence of Triton detergent. P25779. purified cruzain, Z-FR-AMC fluorescence, 0.01% Triton. Potency, µM, for inactives: max response, negative = inhibition, usual class: inhibitors. hit rate 0.43% among 200,000;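 further: plate controls were neutral wells for no effect and buffer without enzyme for full effect; nearly all actives have a fitted effect of over 40% in size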
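Cruzain (1.5 nM) preincubated 15 min at RT with compound in 100 mM sodium acetate pH 5.5, 5 mM DTT, 0.01% Triton X-100. Reaction started with 2 uM Z-FR-AMC; AMC fluorescence (ex 360/em 450 nm) change over 60 s gave rate.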
Numbers without * were called inactive; ? = inconclusive; ! = not confirmed by another sample. The call rests on the fitted dose curve; in most records, active means well fitted curve in the direction sought with a large enough effect; inconclusive means small, poorly fitted or top-dose-only effect, or another doubt; inactive means no such curve, though single readings can be large; an effect the other way counts as inactive or inconclusive. Potency means the concentration at half of the fitted maximal effect.

SMILES	Cruzain noTriton	Cruzain Triton
COc1ccc(/C=C/C(=O)Oc2ccc(/C=N/NC(=O)COc3c(C)cccc3C)cc2)cc1	7.94µM*	3.2%
Cc1ccccc1NC(=O)c1ccc(F)c(S(=O)(=O)N(C)C2CCCCC2)c1	11.1%	0.4%
CC1=NN(c2nc(-c3ccc(F)cc3)cs2)C(=O)C1	-0.4%	-0.4%
COc1ccc(C2CC(c3ccccc3)=NN2C(=O)COC(=O)c2cc(S(=O)(=O)N3CCOCC3)ccc2Cl)cc1 (stereo unspecified)	12.6µM*	0.7%
O=C(CSc1nc2ccccc2c(=O)n1-c1ccc(Cl)cc1)N/N=C/C=C/c1ccccc1[N+](=O)[O-]	10µM*	-2.9%
O=C(O)CN(CC(=O)O)c1ccccc1	-5.9%	0.6%
Fc1ccc(-n2cc(-c3ccccc3)c3c(NC4CCCCC4)ncnc32)cc1	-17.2%	0.5%
CSc1ncnc2c1ncn2[C@@H]1O[C@@H](CO)[C@H](O)O[C@@H]1O	0.0%	-2.1%
COc1ccccc1-c1nc(C#N)c(N2CCN(c3cccc(Cl)c3)CC2)o1	?	22.4µM*
O=C(CN1C(=O)COc2ccc(S(=O)(=O)Nc3ccccc3)cc21)Nc1cccc(Cl)c1	?	-10.1%
COc1ccc(C2CC(c3ccccc3)=NN2C(=O)COC(=O)C2CC2)cc1 (stereo unspecified)	-0.2%	-7.6%
Cc1cccc(Nc2nnc(SCC(=O)Nc3cccc(S(=O)(=O)N4CCCCC4)c3)s2)c1	12.6µM*	-2.8%
Cc1cccc(Cn2c(SCc3ccc(C(=O)NC4CCCCC4)cc3)nc3ccncc32)c1	-11.7%	1.5%
COc1cc(C(=O)Nc2nc(-c3ccc(Cl)cc3)c(C)s2)ccc1OCC(=O)Nc1ccc(F)cc1	15.8µM*	-1.5%
COc1ccccc1N(C(=O)c1cncc(Br)c1)c1nc(-c2ccc(C)cc2)cs1	12.6µM*	-1.9%
COc1ccc(NCc2cc3cc4c(cc3n(CC(=O)Nc3ccc(C)c(C)c3)c2=O)OCO4)cc1	15.8µM*	-2.6%
C=C(CO)C1Cc2c(ccc3c2OC2COc4cc(OC)c(OC)cc4C2C3=O)O1 (stereo unspecified)	?	-6.1%
COc1ccc2nc(NC(=O)c3cc(=O)c4cc(C)cc(C)c4o3)sc2c1	-4.7%	-3.8%
Cc1cccc(Nc2nnc(SCC(=O)Nc3cccnc3Cl)s2)c1	15.8µM*	25.1µM*
CCCCNC(=O)CSc1nc2ccccc2c(=O)n1Cc1ccc2c(c1)OCO2	20µM*	5.8%
CC(CCc1ccccc1)NC(=O)c1ccccc1 (stereo unspecified)	10.4%	1.1%
COc1ccc(-c2cc(-c3cccs3)c(C#N)c(SCC(=O)NCc3ccco3)n2)cc1	7.94µM*	-6.9%
CCc1ccc(N2C(=O)CSC23C(=O)N(Cc2cccc(F)c2)c2ccccc23)cc1 (stereo unspecified)	-3.9%	0.4%
COc1cccc(-c2nc(SCC(=O)Nc3ccc4c(c3)OCCO4)c(-c3ccc(C)cc3)[nH]2)c1	?	-2.7%
COc1ccc2c(c1)C1=NN(/C(C)=C/C(C)=O)C(c3ccc(F)cc3)C1CC2 (stereo unspecified)	-1.5%	-4.8%
SMILES	Cruzain noTriton	Cruzain Triton
Cc1ccc(C(=O)c2oc3ccccc3c2NC(=O)c2cc(-c3ccccc3O)n[nH]2)cc1	?	-0.3%
Cc1nn(C)c2c1c(-c1ccccc1)cc(=O)n2Cc1ccc(F)cc1	-8.3%	-5.9%
CCOc1ccc2c(c1)nc(SCC(=O)c1cccs1)n2C	9.6%	-1.7%
COc1ccc(C(=O)OC(C(=O)c2ccccc2)c2ccccc2)cc1 (stereo unspecified)	-8.8%	-0.8%
CCc1ccc(C(=O)COC(=O)C(Cc2ccccc2)NC(=O)C2CCC(C)CC2)cc1 (stereo unspecified)	-14.8%	7.5%
O=C(NCc1nc2ccccc2[nH]1)c1cc2ccccc2oc1=O	7.94µM*	14.1µM*
COC(=O)c1cc(Cl)ccc1NC(=O)CSc1ncc(S(=O)(=O)c2ccc(Br)cc2)c(=O)[nH]1	?	25.1µM*
Cc1ccc(-c2c(C(=O)N3CCN(c4cccc(C)c4)C(C)C3)oc(=O)c3ccccc23)cc1 (stereo unspecified)	-23.9%	-6.7%
COCCNc1oc(/C=C/c2ccc(F)cc2)nc1C#N	20µM*	22.4µM*
ClC1=C(Cl)C2(Cl)C3C4C=CC(C4)C3C1(Cl)C2(Cl)Cl (stereo unspecified)	8.4%	7.5%
COc1cccc(CNC(=O)CN2C(=O)N(c3c(C)cccc3C)S(=O)(=O)c3ccccc32)c1OC	?	-3.1%
Cc1cc(C)cc(NS(=O)(=O)c2ccc(N3CCCCS3(=O)=O)cc2)c1	8.7%	-6.2%
CCSc1nnc(NC(=O)c2csc3c2CCC(C)C3)s1 (stereo unspecified)	12.6µM*	-1.7%
O=S(=O)(c1ccc(-c2csc(Nc3ccc(F)cc3)n2)cc1)N1CCCC1	?	-3.3%
O=c1[nH]ncc2ccccc12	-1.8%	-1.2%
Cc1c(C(=O)Nc2cccc(C#N)c2)sc2nc3n(c(=O)c12)CCCCC3	-9.0%	-4.2%
CCc1cc2cc3c(cc2nc1SCC(=O)Nc1nnc(C)s1)OCCO3	?	3.0%
CCc1ccc(S(=O)(=O)NCCc2csc3nc(-c4ccccc4)nn23)s1	?	-4.4%

Bioassay records (PubChem)
